Unmarked numbers belong to inactive results. Results filed as inconclusive are left out. Entries that show only a call come without a potency. Activity calls are given as the source filed them. Unless noted, the call rests on the fitted dose curve; in most records, active means well fitted curve in the direction sought with a large enough effect; inconclusive means small, poorly fitted or top-dose-only effect, or another doubt; inactive means no such curve, though single readings can be large; an effect the other way counts as inactive or inconclusive.

For 34 compounds, outcome, Potency and caspase-3 activation results are on record in PubChem BioAssay (NCATS).

Assay [1] has as its target 3',5'-cyclic-AMP phosphodiesterase 4B (Homo sapiens) (UniProt Q07343). In words: qHTS Assay for Inhibitors of PDE-IV (AID 607; active means well fitted activation curve with a large enough effect in the main read-out, with a control signal flat, not every such curve was filed as active). The essentials:
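The readout is membrane depolarisation from a cAMP-sensing CNG channel, detected with a potential dye at ex 535/em 590. Cells were HEK293-derived (endogenous PDE-IV) at 1000 cells/well, titrated up to 22.9 uM final.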

A short description of assay [2]: Confirmation and Secondary Assay for Modulators of Hemoglobin Beta Chain Splicing at IVS2 654 locus (AID 910).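 Further: HeLa cells stably carrying EGFP split by mutant beta-globin IVS2-654 intron; per-well total GFP intensity by laser scanning cytometry after 2-day treatment.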 A digest of the protocol:
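Readout: per-well total peak green fluorescence (488 nm ex, 500–520 nm em) from objects 5–250 µm, reflecting correct splicing of an EGFP-654 reporter. Compounds were applied for 2 days at 37 °C to overnight-plated HeLa EGFP-654 cells; controls were DMSO and 500 nM IVS2-654 PNA.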

Assay [3] has as its target Cytochrome P450 3A4 (Homo sapiens) (UniProt P08684). Description: qHTS Assay for Inhibitors and Substrates of Cytochrome P450 3A4 (AID 884). Further: nearly all actives have a fitted effect of over 50% in size. Further: potency means the concentration at half of the fitted maximal effect. A digest of the protocol: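 20 nM human CYP3A4 with 25 uM Luciferin-PPXE (at KM) in 200 mM KPO4, preincubated 10 min with compound; NADPH regeneration started a 60 min RT reaction. Luciferin detected by luminescence, normalized to 57 uM ketoconazole as full inhibition.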
On the technique in general: qHTS replaces the single test concentration by a dilution series.

The target of assay [4] is Cytochrome P450 2C9 (Homo sapiens) (UniProt P11712). Description: qHTS Assay for Inhibitors and Substrates of Cytochrome P450 2C9 (AID 883). Further: nearly all actives have a fitted effect of over 60% in size. A digest of the protocol: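 Luminescent read-out of deoxyluciferin hydroxylation, normalized to 57uM sulphaphenazole (AC100). Reaction: 10nM enzyme, 100uM Luciferin-H (equal to KM), 25mM KPO4, 10 min compound preincubation, then 60 min with NADPH regeneration, both at 37C.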
Cytochrome P450 2C9 (Homo sapiens), sequence (P11712 whole entry, looked up): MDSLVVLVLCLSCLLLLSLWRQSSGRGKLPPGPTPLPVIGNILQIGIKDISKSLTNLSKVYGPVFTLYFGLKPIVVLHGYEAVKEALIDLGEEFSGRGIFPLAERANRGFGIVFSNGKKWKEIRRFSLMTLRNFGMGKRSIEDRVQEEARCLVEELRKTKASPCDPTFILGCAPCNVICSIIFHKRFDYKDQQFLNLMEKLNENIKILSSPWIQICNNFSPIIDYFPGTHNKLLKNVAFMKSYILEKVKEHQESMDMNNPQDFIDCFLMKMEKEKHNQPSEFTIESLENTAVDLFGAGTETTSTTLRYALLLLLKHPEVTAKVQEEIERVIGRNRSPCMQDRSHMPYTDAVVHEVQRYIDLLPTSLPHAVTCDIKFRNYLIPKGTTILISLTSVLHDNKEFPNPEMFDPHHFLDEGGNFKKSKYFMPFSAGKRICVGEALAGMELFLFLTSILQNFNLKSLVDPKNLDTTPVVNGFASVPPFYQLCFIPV

Assay [5] concerns the target Guanine nucleotide-binding protein G(i) subunit alpha-1 (Homo sapiens) (UniProt P63096). Description: qHTS Assay for Inhibitors of RGS12 GoLoco Motif Activity (Green Fluorophore) (AID 879).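 Further: negative values mean loss of peptide binding seen as reduced polarization.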 A digest of the protocol:
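Fluorescence polarization assay: 50 nM Gαi1 with 10 nM FITC-labeled RGS12 GoLoco peptide in 10 mM Tris pH 7.5, 150 mM NaCl, 0.1 mM GDP, 0.05% NP40, 10 min at room temperature with compound.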

A short description of assay [6]: qHTS Assay for Identification of Small Molecule Antagonists for NFkB Signaling Pathway (AID 895; active means well fitted inhibition curve with a large enough effect in the signal ratio, with a control signal flat, not every such curve was filed as active; the % refers to the signal ratio). A digest of the protocol:
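Beta-lactamase reporter read-out (460 and 530 nm emission ratio, 405 nm excitation, 2 hrs substrate loading RT) after 5 hr stimulation with 10 pM TNF alpha in compound-treated NFkB-bla ME-180 cells in low-serum medium.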

The nature of assay [7]: Cellular Toxicity (caspase-3) Jurkat (AID 655).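 Further: cells exposed to compound for 16 h at 37 °C before reading.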 The following applies: Jurkat caspase-3 activation, luminescence, DMSO = 0%, tamoxifen = 100%; at 92.2 µM (top of the series). A digest of the protocol:
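5000 Jurkat cells/well; compound 16 hr, 37 °C; Caspase-Glo 3/7 added, 20 min RT; luminescence read. Norm: DMSO = 0%, tamoxifen 100 uM = 100%. AC50, Hill model.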

A short description of assay [8]: Cellular Toxicity (caspase-3) SHSY5Y (AID 657). The essentials:
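qHTS, SH-SY5Y, 1500 cells/well, 5 h pre-incubation 37 °C; compound 16 h 37 °C; Caspase-Glo 3/7 1 h RT; luminescence. Norm.: DMSO = 0, 10 uM staurosporine = 100%. Hill fit → AC50.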

A short description of assay [9]: Cellular Toxicity (caspase-3) BJ (AID 658). The essentials:
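Readout: Caspase-Glo 3/7 luminescence increase in BJ cells after 16 hr treatment at 37 °C. Staurosporine and tamoxifen served as positive controls; AC50 values came from Hill modelling of data normalized to DMSO and 10 uM staurosporine.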

A short description of assay [10]: Cellular Toxicity (caspase-3) MRC-5 (AID 659). A digest of the protocol: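 Concentration-dependent caspase 3/7 activation is measured in human normal lung fibroblasts (MRC-5) following 16-hour treatment. AC50 values come from standard Hill-equation modeling of luminescence normalized to DMSO and 10 uM staurosporine.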
Assay [11] can be described thus: Cellular Toxicity (caspase-3) Mesangial (AID 660).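 Further: combined caspase 3 and 7 activity read by Caspase-Glo luminescence; cells exposed to compound for 16 h before the caspase read.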 The essentials: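 Human renal glomerular mesangial cells, 1000/well, 5 h at 37 C before 16 h compound treatment. Caspase-Glo 3/7 luminescence after 20 min; normalized to DMSO and 100 uM tamoxifen, AC50 from Hill fit.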
Assay [12] in a line: Cellular Toxicity (caspase-3) SK-N-SH (AID 661). A digest of the protocol:
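Human SK-N-SH neuroblastoma cells, 1500/well, were exposed to compounds for 16 hours at 37 °C. Caspase-Glo 3/7 luminescence was normalized to DMSO (basal) and 10 uM staurosporine (100%), and AC50 came from a Hill fit.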

Assay [13] is described as follows: Cellular Toxicity (caspase-3) H-4-II-E (AID 663).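 Further: cells exposed to compound for 16 hr before readout.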 To be noted: Potency: caspase-3 activation. The essentials:
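Apoptosis induction is scored as increased luminescence from caspase 3/7 substrate cleavage in rat hepatoma H-4-II-E cells exposed to compound for 16 hr. Activity is scaled between DMSO and 100 uM tamoxifen.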

A short description of assay [14]: Cellular Toxicity (caspase-3) N2a (AID 665).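 Further: compound exposure lasted 16 h at 37 °C before readout.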 A digest of the protocol:
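Mouse N2a neuroblastoma cells, 1500 per well, treated 16 h at 37 °C in complete medium; caspase-3/7 activity by Caspase-Glo luminescence after 1 h. Normalized to DMSO and 10 uM staurosporine; AC50 from Hill fits.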

Assay [15] can be described thus: Cellular Toxicity (caspase-3) NIH 3T3 (AID 666).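 Further: caspase signal read after 16 h compound exposure.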 A digest of the protocol:
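Mouse NIH 3T3 fibroblasts (1000/well) treated 16 h at 37 C; caspase-3/7 activity measured by Caspase-Glo 3/7 luminescence after 20 min. Normalized to DMSO and 100 uM tamoxifen; AC50 from Hill fits.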

Assay [16] concerns the target Cytochrome P450 2D6 (Homo sapiens) (UniProt P10635). Description: qHTS Assay for Inhibitors and Substrates of Cytochrome P450 2D6 (AID 891). Further: potency means the concentration at half of the fitted maximal effect; nearly all actives have a fitted effect of over 60% in size. The following applies: recombinant CYP2D6, luciferin-ME EGE luminescence. A digest of the protocol: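 Human CYP2D6 (5 nM) with 30 uM Luciferin-ME EGE (at Km) in 100 mM KPO4, compound preincubated 10 min, then NADPH regeneration system for 60 min at room temperature. Luciferin read by luminescence; normalized to 1.43 uM quinidine.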

3',5'-cyclic-AMP phosphodiesterase 4B (Homo sapiens), sequence (Q07343 whole entry, looked up): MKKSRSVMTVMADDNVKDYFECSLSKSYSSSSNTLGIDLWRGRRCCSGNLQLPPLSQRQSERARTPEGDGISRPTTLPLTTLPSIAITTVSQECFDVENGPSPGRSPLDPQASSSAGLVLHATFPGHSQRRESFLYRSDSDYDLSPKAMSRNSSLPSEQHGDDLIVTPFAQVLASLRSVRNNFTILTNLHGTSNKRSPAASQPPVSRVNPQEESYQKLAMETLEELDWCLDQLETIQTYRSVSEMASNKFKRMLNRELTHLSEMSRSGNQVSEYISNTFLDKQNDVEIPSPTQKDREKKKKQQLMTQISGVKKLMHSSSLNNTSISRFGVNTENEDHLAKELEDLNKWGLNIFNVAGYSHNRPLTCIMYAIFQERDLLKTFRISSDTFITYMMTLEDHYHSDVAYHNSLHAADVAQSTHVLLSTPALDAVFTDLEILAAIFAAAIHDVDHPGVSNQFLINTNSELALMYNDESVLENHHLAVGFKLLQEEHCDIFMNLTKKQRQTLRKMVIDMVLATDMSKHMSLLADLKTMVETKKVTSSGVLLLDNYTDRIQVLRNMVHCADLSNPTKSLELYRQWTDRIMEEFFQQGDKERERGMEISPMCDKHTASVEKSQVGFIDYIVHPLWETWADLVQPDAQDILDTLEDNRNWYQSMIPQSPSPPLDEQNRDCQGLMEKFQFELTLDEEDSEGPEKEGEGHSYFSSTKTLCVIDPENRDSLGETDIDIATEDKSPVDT
Cytochrome P450 2D6 (Homo sapiens), sequence (P10635 whole entry, looked up): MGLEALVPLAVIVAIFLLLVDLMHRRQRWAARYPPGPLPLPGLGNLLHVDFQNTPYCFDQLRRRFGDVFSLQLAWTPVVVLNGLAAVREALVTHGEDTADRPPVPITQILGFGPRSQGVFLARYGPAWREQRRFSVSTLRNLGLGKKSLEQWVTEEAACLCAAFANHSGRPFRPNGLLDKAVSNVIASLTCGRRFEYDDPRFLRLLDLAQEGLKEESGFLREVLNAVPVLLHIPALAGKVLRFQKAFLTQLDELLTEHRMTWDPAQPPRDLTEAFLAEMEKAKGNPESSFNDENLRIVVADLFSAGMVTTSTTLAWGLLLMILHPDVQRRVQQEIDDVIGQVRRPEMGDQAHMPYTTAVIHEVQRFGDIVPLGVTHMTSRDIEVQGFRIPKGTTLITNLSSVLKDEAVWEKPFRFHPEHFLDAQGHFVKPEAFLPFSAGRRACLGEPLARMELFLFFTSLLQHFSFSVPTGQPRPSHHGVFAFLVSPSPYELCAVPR
Cytochrome P450 3A4 (Homo sapiens), sequence (P08684 whole entry, looked up): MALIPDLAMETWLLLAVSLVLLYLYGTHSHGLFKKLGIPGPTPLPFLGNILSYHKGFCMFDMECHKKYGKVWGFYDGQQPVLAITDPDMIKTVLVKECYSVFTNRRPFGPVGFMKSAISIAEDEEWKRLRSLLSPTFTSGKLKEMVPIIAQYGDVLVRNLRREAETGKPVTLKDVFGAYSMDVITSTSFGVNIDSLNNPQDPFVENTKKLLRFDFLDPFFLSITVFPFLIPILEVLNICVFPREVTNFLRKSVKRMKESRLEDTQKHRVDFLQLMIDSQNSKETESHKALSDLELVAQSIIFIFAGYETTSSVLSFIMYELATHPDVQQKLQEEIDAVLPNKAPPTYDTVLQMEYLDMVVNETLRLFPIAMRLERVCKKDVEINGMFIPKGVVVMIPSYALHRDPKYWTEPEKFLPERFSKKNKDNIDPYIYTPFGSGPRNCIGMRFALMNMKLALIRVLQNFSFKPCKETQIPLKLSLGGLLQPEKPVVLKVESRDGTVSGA
Guanine nucleotide-binding protein G(i) subunit alpha-1 (Homo sapiens), sequence (P63096 whole entry, looked up): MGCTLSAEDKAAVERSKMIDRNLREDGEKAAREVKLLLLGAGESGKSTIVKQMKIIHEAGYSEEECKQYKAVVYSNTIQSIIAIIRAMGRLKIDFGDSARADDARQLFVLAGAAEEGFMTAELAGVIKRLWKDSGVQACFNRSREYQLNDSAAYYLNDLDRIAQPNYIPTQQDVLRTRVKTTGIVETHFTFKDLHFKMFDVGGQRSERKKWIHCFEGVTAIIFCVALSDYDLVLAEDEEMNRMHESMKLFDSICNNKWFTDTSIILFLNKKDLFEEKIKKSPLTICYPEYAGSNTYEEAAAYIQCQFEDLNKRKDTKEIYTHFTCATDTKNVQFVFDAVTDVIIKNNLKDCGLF

As for `COc1cc(NS(=O)(=O)c2ccc(N)cc2)ncn1`, the compound was called inactive in assay [1] and in assay [2].

With `Nc1ccc(C(=O)NCC(=O)O)cc1`, the call in assay [1] and in assay [2] was inactive. In addition, the Potency result in assay [3] is “inactive”.

For `O=C1C(CCS(=O)c2ccccc2)C(=O)N(c2ccccc2)N1c1ccccc1` (centres undefined), the result in assay [1] and in assay [2] was inactive.

For the compound `c1ccc(CC2=NCCN2)cc1`, the outcome in assay [1] and in assay [2] was inactive.

Take `COc1ccccc1N1CCN(CCCCNC(=O)c2ccc(-c3ccc(C(C)=O)cc3)cc2)CC1`: the Potency result in [4] is “inactive”.

For the compound `COc1cc(C(=O)NCc2ccc(OCCN(C)C)cc2)cc(OC)c1OC`, the compound was classed as inactive in assay [1], in assay [4] and in [2].

As for `CCN(CC)CCNC(=O)c1cc(Br)c(N)cc1OC`, the call in assay [1] and in assay [2] was inactive.

Take `Cc1cc(-c2ccccc2)nnc1NCCN1CCOCC1`: the compound was classed as inactive in assay [1] and in assay [2].

As for `NC(N)=NCc1cccc(I)c1`, the outcome in assay [1], in assay [5] and in assay [6] was inactive.

For `Oc1ccc(Cl)cc1Cc1cc(Cl)ccc1O`, in assay [7], the caspase-3 activation was 86% (active). Moreover, the compound was called inactive in assay [8], in assay [9], in assay [10], in [11], in assay [12] and in assay [14]. For the same compound, the outcome in [15] and in assay [2] was inactive. Further, the Potency result in [13] was “inactive”.

With `O=C1C(O)=C(O)C(=O)C(O)=C1O`, the compound was called inactive in [1] and in assay [2]. In assay [3], the Potency entry was “inactive”.

Turning to `COc1cc(N)c(Cl)cc1C(=O)NC1CCN(Cc2ccccc2)CC1`, the compound was called inactive in assay [1] and in assay [2]. The Potency result in [4] was “inactive”. In addition, the Potency in assay [3] was 12.6 µM (active); in [16], 0.0126 µM (active).

As to `CCOC(=O)c1ccc(N)cc1`, the compound was called inactive in assay [1] and in [2].

Take `CCN(CC)CCNc1ccc(CO)c2sc3ccccc3c(=O)c12`: the compound was called inactive in [1] and in assay [2]. Also, the Potency in assay [16] is 5.01 µM (active).

Consider `COc1ccc(C(=O)c2ccccc2O)c(O)c1`, for which the compound was called inactive in [1] and in assay [2].

Turning to `CCOC(=O)[C@H](CCc1ccccc1)N[C@@H](C)C(=O)N1[C@H](C(=O)O)C[C@H]2CCCC[C@@H]21`, in [3], the Potency result was “inactive”. Besides, in [2], the call was inactive.

For `CCC(Cc1c(I)cc(I)c(N)c1I)C(=O)O` (centres undefined), the Potency entry in assay [3] is “inactive”. Further, the call in [2] was inactive.

For `CCCCCN=C(N)N/N=C/c1c[nH]c2ccc(OC)cc12`, the Potency entry in assay [3] was “inactive”. In addition, the result in assay [2] was inactive.

With `Cc1ccccc1OCC(O)CO` (centres undefined), the compound was classed as inactive in assay [2].

For the compound `CCN1CCCC(OC(=O)C(c2ccccc2)c2ccccc2)C1` (centres undefined), the outcome in assay [2] was inactive.

Consider `CC(C(=O)O)c1cccc(Oc2ccccc2)c1` (centres undefined), for which the Potency entry in assay [3] is “inactive”. In addition, in [2], the result was inactive.

Consider `COP(=O)(OC)OC(c1ccc(Cl)cc1)P(=O)(OC)OC` (centres undefined), for which the Potency result in assay [3] is “inactive”.

As to `CN(C)CCOC(c1ccc(Cl)cc1)c1ccccn1` (centres undefined), the Potency entry in assay [3] is “inactive”. Moreover, the compound was classed as inactive in [2].

As to `Cc1cc(C)cc(OCC2CNC(=O)O2)c1` (centres undefined), the Potency entry in assay [3] was “inactive”. In addition, the compound was called inactive in assay [2].

As for `Cc1c(-c2ccccc2)oc2c(C(=O)OCCN3CCCCC3)cccc2c1=O`, the Potency in [16] is 7.94 µM (active).

As for `COC(=O)C(c1ccccc1Cl)N1CCc2sccc2C1` (centres undefined), in assay [2], the outcome was inactive.

Consider `CCN(CC)CCOC(=O)C(Cc1cccc2ccccc12)CC1CCCO1` (centres undefined), for which the compound was called inactive in [2].

For the compound `CCCCC(CC)CN1CN(CC(CC)CCCC)CC(C)(N)C1` (centres undefined), the Potency entry in assay [3] is “inactive”. In assay [2], the compound was called inactive.

As to `O=C(O)CCNC(=O)c1ccccc1`, the Potency entry in [3] was “inactive”. The call in assay [2] was inactive.

Regarding `C[C@H]1[C@H]2CC[C@H]3[C@@H]4CC=C5C[C@@H](N(C)C)CC[C@]5(C)[C@H]4CC[C@]23CN1C`, the Potency result in assay [3] was “inactive”.

`CC(=O)Nc1ccc(S(=O)(=O)Nc2ccc([N+](=O)[O-])cc2)cc1`: the compound was called inactive in assay [2].

For the compound `CN(C)C(=O)Nc1ccc(Cl)c(Cl)c1`, the Potency entry in assay [3] was “inactive”. The result in assay [2] was inactive.

In the case of `CN(C)CCOC(=O)C(c1ccccc1)C1(O)CCCC1` (centres undefined), the Potency entry in assay [3] is “inactive”. Besides, in [2], the compound was called inactive.

Consider `OCCOCCN1CCN(C2=Nc3ccccc3Sc3ccccc32)CC1`, for which the compound was called inactive in assay [2].
